The text below walks through data of PubChem BioAssay (NCI).

The structures appear in SMILES notation. About 83,000 compounds went through this panel and 20% of them were active in at least one assay; those are over-represented in the sample as a whole.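 Percent growth is the endpoint: 0 to 100 indicates growth inhibition (40 means 60% inhibition), 0 means no net growth, and negative values indicate cell death.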 Calls of active or inactive are those of the source.

For the test, the system named is HCC-2998 colon. Nature of the test: NCI-60 one-dose screen, 48 h (100 = growth as untreated, 0 = no growth, -100 = all killed). The conditions noted are these: 10 µM unless noted. As for the experimental part:
Growth inhibition of the HCC-2998 human tumor cell line is measured as a screen for anti-cancer activity. Cells are grown in 96 well plates and exposed to the test compound for 48 hours. Compounds are tested at a single concentration, which is 10^-5 M for most compounds. The reported endpoint is percent growth (GI% or GIPRCNT), where numbers from 0 - 100% represent growth inhibition, and numbers from -100% - 0 represent cell death. For example, a value of 40 represents 60% growth inhibition. A value of 0 means no net growth occurred over the course of the experiment. A value of -40 indicates 40% of cells at the beginning of the experiment died by the end of the experiment. A value of -100 means all cells are dead at the end of the experiment.
NCI-60 Human Tumor Cell Lines Screen was performed using the standard one-dose NCI protocol, which is described in more detail at https://dtp.cancer.gov/discovery_development/nci-60/default.htm.
Compounds with GIPRCNT values below 10 were considered active. Activity score was based on GIPRCNT using the following formula: […]
Score is 0 for GIPRCNT values of 100 or above, 50 for GIPRCNT values of 0, and 100 for GIPRCNT values of -100.
As for `Cn1cc(-c2nonc2-c2c[nH]c3ccc(F)cc23)c2cc(Br)ccc21`, the growth was 40.1% (inactive). Then `CCCCCCCCn1ccc2cc(NC(=O)Cn3cc(CN4CCC(C)CC4)nn3)ccc21`, with -78.8% (active). The figure for `Cn1cc(-c2nn3cc(-c4ccccc4)nc3s2)c2ccccc21` is 86% (inactive). For the compound `CCN(CC)c1ccc(/C=C\c2cc(C)c3cc(C)ccc3n2)cc1`, the growth is 13.6% (inactive). In the case of `Cc1nc2ccccc2c(/C=C/c2ccc(C(F)(F)F)cc2)c1C(=O)/C=C/c1ccccc1`, the growth is -74.7% (active). The figure for `CCCCNC1=C(OCC)C(=O)c2ccccc2C1=O` is 95.1% (inactive); for `COc1ccc(-c2cc(C(=O)N3N=C(c4ccc(N)cc4)CC3c3ccccc3)c3ccccc3n2)cc1` (stereo not given) it is 59.9% (inactive). The figure for `C[N+](C)(C/C=C/c1ccccc1)Cc1ccccc1` is 95.8% (inactive); for `CCCCCCCCn1ccc2cc(NC(=O)Cn3cc(CN4CCN(CC)CC4)nn3)ccc21` it is -12.2% (active); for `O=C1Nc2ccccc2/C1=C/c1cn(C[C@@H](O)Cn2c3ccccc3c(=O)c3ccccc32)c2ccccc12` it is 76.1% (inactive). Consider `N#Cc1c(-c2ccccc2)cc(-c2ccccc2)n(CCCC(=O)NO)c1=O`, for which the growth is 47.4% (inactive). For the compound `NC(=O)OCCn1cc(-c2nc(-c3c[nH]c4ncccc34)cs2)c2ccccc21`, the growth was 71.7% (inactive). Then `O=C(c1ccc(Cl)cc1Cl)N1c2ccccc2Sc2ccccc21`, with 64.6% (inactive); and `COc1ccc(C2=Nc3c(N)ncnc3NC(c3cccc(Nc4ccnc5cc(C(F)(F)F)ccc45)c3)C2)cc1` (stereo not given), with 72.1% (inactive). Then `C=CC(C)(O)CC/C=C(\CO)C(=O)OC1C(C)OC(O[C@](C)(C=C)CC/C=C(\CO)C(=O)O[C@H]2C[C@@]3(C(=O)OC4OC(CO)C(O)C(O)C4OC4OC(C)C(OC5OC(CO)C(O)C5O)C(OC5OC(CO)C(O)C(O)C5O)C4O)C(CC2(C)C)C2=CCC4[C@@]5(C)CC[C@H](OC6OC(COC7OC(C)C(O)C(O)C7OC7OCC(O)C(O)C7O)C(O)C(O)C6NC(C)=O)C(C)(C)C5CC[C@@]4(C)[C@]2(C)C[C@H]3O)C(O)C1O` (stereo not given in full), with -90.5% (active); and `COc1cc(C2C3=C(COC3=O)N(CCO)c3cc4c(cc32)OCCO4)cc(OC)c1OC` (stereo not given), with -0.511% (active); and `O=C(CBr)CN1C(=O)c2ccccc2C1=O`, with 98.8% (inactive). In the case of `Nc1n[nH]c2ccc([C@@H]3Nc4cc5[nH]ncc5cc4[C@H]4C5CCC(C5)[C@@H]34)cc12` (stereo not given in full), the growth was 18.1% (inactive).

As for `Brc1ccc(-c2cnc3nonc3n2)cc1`, the growth is 91.3% (inactive). Then `CCOC(=O)n1cc(-c2nonc2-c2cn(C)c3ccccc23)c2ccccc21`, with 60.9% (inactive); and `NC(=O)c1ccc(NC(=O)c2oc3ccccc3c2-c2cnn(-c3ccccc3)c2)cc1`, with 28.7% [50 µM] (inactive). The figure for `Clc1ccc(-c2cn3ccsc3n2)c(Cl)c1Cl` is 92.5% (inactive); for `COc1ccc2c(c1)c(-c1cc(-c3cn(C)c4ccc(OC)cc34)on1)cn2C` it is 101% (inactive).

Consider `COc1cccc(/C=C2\COc3ccc(O)cc3C2=O)c1`, for which the growth was 115% (inactive). The figure for `Cc1ccc(/C=C2\CN(C(=O)C(Cl)Cl)C/C(=C\c3ccc(C)cc3)C2=O)cc1` is -89.6% (active).

Consider `Cc1cc(C)cc(Nc2ccc([N+](=O)[O-])c(NCCN3CCOCC3)n2)c1`, for which the growth is 9% (active).

For the compound `CCCNc1nc2ccccc2c2c(=O)c3cccc(Cl)c3sc12`, the growth is 103% (inactive).

`O=C(CN1CCN(c2cc3c(cc2F)c(=O)c(C(=O)O)cn3C2CC2)CC1)N/N=C/c1ccncc1`: the growth was 110% (inactive). Then `CCCCCCCCNc1cc2c3c(c1)CCCN3CCC2`, with 11.8% (inactive); and `C#CCn1cnc2c(Nc3cccc(NC(=O)CCl)c3)ncnc21`, with 77.6% (inactive). For `Cc1cccc(-n2c(C)nc3ccc(N4CCCNC4=O)cc3c2=O)c1`, the growth is 109% (inactive).

As for `O=C(c1ccc(F)c(Cl)c1)N1c2ccccc2Sc2ccccc21`, the growth is 62.3% (inactive). Then `CO[C@H](C(=O)[C@@H](O)[C@@H](C)O)[C@@H]1Cc2cc3cc(O[C@H]4C[C@@H](O[C@H]5C[C@@H](O)[C@H](O)C(C)O5)[C@H](O)C(C)O4)c(C)c(O)c3c(O)c2C(=O)[C@H]1O[C@H]1C[C@@H](O[C@H]2C[C@@H](O[C@H]3C[C@@H](OC)[C@H](O)C(C)O3)[C@@H](O)C(C)O2)C(O)(O)C(C)O1` (stereo not given in full), with -13.7% (active); and `Cn1ccnc1C(=O)/C=C/c1ccc(C(=O)Nc2ccc(F)cc2)cc1`, with -0.654% (active). On to `COc1ccc(-c2cc(-c3ccc(OC)cc3)nc(NCCCNc3ccnc4cc(Cl)ccc34)n2)cc1`, for which the growth is -56.4% (active). With `COC(=O)c1c2c(c(C)[n+]([O-])c1C)C(=O)C=CC2=O`, the growth is -61.3% (active). In the case of `O=C1/C(=C/c2ccc(C(F)(F)F)cc2)COc2ccc(O)c(O)c21`, the growth is -39.2% (active). Turning to `COc1ccc(-c2ccc(-c3ccc(C(=N)N)cn3)s2)cc1`, the growth was 81.3% (inactive).

For the compound `C[C@@H](CO)[C@@H]1CC[C@]2(C(=O)N3CCN(C)CC3)CC[C@]3(C)[C@H](CC[C@@H]4[C@@]5(C)CC[C@H](O)C(C)(C)[C@@H]5CC[C@]43C)[C@@H]12`, the growth was 105% (inactive). Take `OC(c1ccccc1)(c1ccccc1)c1ccccc1-c1ccccc1`: the growth is 88.5% (inactive).
